# According to PubChem BioAssay:
# Where “and” joins values, the source holds several entries; their conditions need not be identical. Equal entries are not always repeated.
# Assay: viability loss with induced miR-34 in A549 – imaging, A549 dox-inducible miR-34, nuclei and caspase counts, primary screen (AID 1347080); further: test concentration not given here
# Conditions: A549 miR-34 inducible, Hoechst nuclei count, 48 h; measured here: total cells with miR-34 induction; stronger effect = lower value
row,Structure (SMILES),cell count
1,CC(C)(C)OC(=O)NC1[C@H]2CNC[C@@H]12 (stereo not given in full),11400
2,O=C1CC[C@@]2(O)C3Cc4ccc(O)c5c4C2(CCN3CC2CC2)[C@H]1O5 (stereo not given in full),11300
3,N=C(N)c1ccc(CS(=O)(=O)F)cc1,11100
4,NC(CP(=O)(O)O)C(=O)O (stereo not given),10500
5,CCCCC/C=C\C/C=C\CCCCCCCC(=O)NCCO,5710 and 5830
6,CCCCCCCCCCCCCCCCOC[C@@H](COP(=O)([O-])OCC[N+](C)(C)C)OC(C)=O,4960
7,CCCCC/C=C\C/C=C\C/C=C\CCCCCCC(=O)NCCO,5830 and 6550
8,CCCCC/C=C\C/C=C\C/C=C\C/C=C\CCCC(N)=O,6020 and 5980
9,CCCCC/C=C\C/C=C\C/C=C\C/C=C\CCCCCC(=O)NCCO,5810 and 5940
10,CCCCC/C=C\C[C@@H](/C=C/C=C\C/C=C\CCCC(=O)O)OO,5520
11,CCCCC/C=C\C=C\[C@H](CCCCCCCC(=O)O)OO,5880
12,C[C@]12Cc3cn4c(nc3C=C1CCC1C2CC[C@@]2(C)[C@H]1CC[C@@]2(O)C#N)nc1ccccc14 (stereo not given in full),1380
13,CC(N)c1cccc(Cl)c1Cl (stereo not given),10200
14,C=CCN1CC[C@]23CCCCC2[C@H]1Cc1ccc(O)cc13 (stereo not given in full),10900
15,Clc1ccc(C2CC3CCC2N3)cn1 (stereo not given),6010
16,O=C1/C(=C/c2ccccc2)C[C@@]2(O)[C@H]3Cc4ccc(O)c5c4[C@@]2(CCN3CC2CC2)[C@H]1O5,588
17,COc1ccc2c(c1)C13CCCCC1C(C2)N(C)CC3 (stereo not given),10100
18,CCCC[C@H]1C(=O)O[C@H](C)[C@H](NC(=O)c2cccc(NC=O)c2OC)C(=O)O[C@@H](C)[C@@H]1OC(=O)CC(C)C,869
19,CCCCC[C@@H](/C=C/C=C\CCCCCCCC(=O)O)OO,5710
20,CCCCC/C=C\C/C=C\C/C=C\C=C\[C@H](CCCC(=O)O)OO,5950

row,Structure (SMILES),cell count
1,N[C@@]1(C(=O)O)CC[C@@H](C(=O)O)C1,10500
2,C=CCN1C[C@@H](C)N([C@H](c2ccc(C(=O)N(CC)CC)cc2)c2cccc(OC)c2)C[C@@H]1C,8780
3,N#CC(=Cc1ccc(O)c(O)c1)C(N)=S,9410
4,CCNC(=O)[C@H]1O[C@@H](n2cnc3c(N)ncnc32)C(O)[C@H]1O (stereo not given in full),9250
5,C[C@@H]1O[C@H](C[N+](C)(C)C)C[C@H]1O,10900
6,c1ccc2cc(CC3=NCCN3)ccc2c1,11100
7,CCCCC[C@@H](/C=C/C=C\C/C=C\C/C=C\CCCC(=O)O)OO,5790
8,CO/C1=C\C(C)=C\[C@@H](C)[C@@H](O)[C@@H](C)C/C(C)=C/C=C/[C@H](OC)[C@@H]([C@@H](C)[C@@H](O)[C@H](C)[C@@]2(O)C[C@@H](O)[C@H](C)[C@@H](C(C)C)O2)OC1=O,2990
9,C=CCN1CCC23c4c5ccc(O)c4O[C@H]2C(=O)CC[C@@]3(O)C1C5 (stereo not given in full),11300
10,CCCCCCCCCCCCCC(=O)O[C@@H]1[C@@H](C)[C@@]2(O)[C@@H](C=C(CO)C[C@@]3(O)C(=O)C(C)=C[C@@H]23)C2C(C)(C)[C@@]21OC(C)=O (stereo not given in full),418
11,CCCCCC1OC1C/C=C\CCCCCCCC(=O)O (stereo not given),5980
12,Oc1ccc2c3c1O[C@H]1c4[nH]c5ccccc5c4C[C@@]4(O)C(C2)N(CC2CC2)CCC314 (stereo not given in full),8190
13,COc1cc(C(O)CN)ccc1O (stereo not given),11000
14,N#CC(C#N)=Cc1ccc(O)cc1,5450
15,NC1CC1c1ccccc1 (stereo not given),10200 and 8220
16,CCCCC/C=C\C/C=C\C/C=C\C/C=C\CCCC(=O)NCCO,6110 and 5070
17,O=C(NC1CN2CCC1CC2)c1cc2ccoc2cn1 (stereo not given),10200
18,CN1CCC[C@@H]1Cc1c[nH]c2ccc(Nc3ncccc3[N+](=O)[O-])cc12,7590
19,C[C@@H]1O[C@@H](O[C@H]2C[C@@H](O)[C@]3(CO)[C@@H]4C(CC[C@]3(O)C2)[C@@]2(O)CC[C@H](C3COC(=O)C3)[C@@]2(C)C[C@H]4O)[C@H](O)[C@H](O)[C@H]1O (stereo not given in full),370
20,NC(CCP(=O)(O)O)C(=O)O (stereo not given),10400
